# Measured values published in ChEMBL document CHEMBL1961873, “Compounds: GSK PKIS; Assays: Nanosyn kinase panel” (2012).
# Experiments:
# [1] = molecular target: Mast/stem cell growth factor receptor Kit (Homo sapiens) (UniProt P10721); details: at 1 µM
# [2] = test system: Mast/stem cell growth factor receptor Kit (Homo sapiens), P10721 [D816V]; details: at 0.1 µM
# [3] = test system: Mast/stem cell growth factor receptor Kit (Homo sapiens), P10721 [D816V]; details: at 1 µM
# [4] = test system: Mast/stem cell growth factor receptor Kit (Homo sapiens), P10721 [T670I]; details: at 0.1 µM
# [5] = test system: Mast/stem cell growth factor receptor Kit (Homo sapiens), P10721 [T670I]; details: at 1 µM
# [6] = test system: Mast/stem cell growth factor receptor Kit (Homo sapiens), P10721 [V560G]; details: at 0.1 µM
# [7] = test system: Mast/stem cell growth factor receptor Kit (Homo sapiens), P10721 [V560G]; details: at 1 µM
# [8] = molecular target: Tyrosine-protein kinase Lck (Homo sapiens) (UniProt P06239); details: at 0.1 µM
# [9] = molecular target: Tyrosine-protein kinase Lck (Homo sapiens) (UniProt P06239); details: at 1 µM
# [10] = molecular target: Leukocyte tyrosine kinase receptor (Homo sapiens) (UniProt P29376); details: at 0.1 µM
# [11] = molecular target: Leukocyte tyrosine kinase receptor (Homo sapiens) (UniProt P29376); details: at 1 µM
# [12] = molecular target: Tyrosine-protein kinase Lyn (Homo sapiens) (UniProt P07948); details: at 0.1 µM
# [13] = molecular target: Tyrosine-protein kinase Lyn (Homo sapiens) (UniProt P07948); details: at 1 µM
# [14] = molecular target: Tyrosine-protein kinase Lyn (Homo sapiens) (UniProt P07948); details: at 0.1 µM; remark: listed apart in the source
# [15] = molecular target: Tyrosine-protein kinase Lyn (Homo sapiens) (UniProt P07948); details: at 1 µM; remark: listed apart in the source
# [16] = molecular target: T1, Tyrosine-protein kinase Mer (Homo sapiens) (UniProt Q12866); details: at 0.1 µM
# T1 sequence (whole entry): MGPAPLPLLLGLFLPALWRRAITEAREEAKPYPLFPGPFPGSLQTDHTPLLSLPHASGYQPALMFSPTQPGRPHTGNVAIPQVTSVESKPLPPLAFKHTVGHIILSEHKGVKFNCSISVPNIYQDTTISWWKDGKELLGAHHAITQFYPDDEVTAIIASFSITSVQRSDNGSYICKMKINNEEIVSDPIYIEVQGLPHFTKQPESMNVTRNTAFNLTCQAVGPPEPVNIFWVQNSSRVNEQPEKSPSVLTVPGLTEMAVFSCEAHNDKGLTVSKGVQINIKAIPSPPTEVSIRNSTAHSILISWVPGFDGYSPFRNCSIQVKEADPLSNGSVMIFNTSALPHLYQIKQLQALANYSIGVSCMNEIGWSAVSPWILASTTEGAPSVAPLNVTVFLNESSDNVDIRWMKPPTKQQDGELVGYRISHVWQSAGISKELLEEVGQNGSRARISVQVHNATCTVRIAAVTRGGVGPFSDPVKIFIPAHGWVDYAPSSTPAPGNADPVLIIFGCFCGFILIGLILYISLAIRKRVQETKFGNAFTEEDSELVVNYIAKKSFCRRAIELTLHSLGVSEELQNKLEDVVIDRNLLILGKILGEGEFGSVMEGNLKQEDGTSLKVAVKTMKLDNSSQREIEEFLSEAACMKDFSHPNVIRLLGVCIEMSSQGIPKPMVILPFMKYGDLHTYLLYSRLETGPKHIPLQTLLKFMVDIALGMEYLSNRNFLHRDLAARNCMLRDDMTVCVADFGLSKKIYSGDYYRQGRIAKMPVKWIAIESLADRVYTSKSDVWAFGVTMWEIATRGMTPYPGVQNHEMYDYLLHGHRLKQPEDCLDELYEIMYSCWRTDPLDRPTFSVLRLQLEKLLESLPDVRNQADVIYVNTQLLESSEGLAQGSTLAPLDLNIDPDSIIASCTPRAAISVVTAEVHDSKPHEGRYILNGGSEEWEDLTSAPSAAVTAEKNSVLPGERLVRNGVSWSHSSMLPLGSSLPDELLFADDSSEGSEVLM
# [17] = molecular target: T1, Tyrosine-protein kinase Mer (Homo sapiens); details: at 1 µM
# [18] = molecular target: Hepatocyte growth factor receptor (Homo sapiens) (UniProt P08581); details: at 0.1 µM
# [19] = molecular target: Hepatocyte growth factor receptor (Homo sapiens) (UniProt P08581); details: at 1 µM
# [20] = molecular target: T2, Muscle, skeletal receptor tyrosine-protein kinase (Homo sapiens) (UniProt O15146); details: at 0.1 µM;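 further: values are mean inhibition of MuSK from the GSK PKIS kinase screening panel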
# T2 sequence (whole entry): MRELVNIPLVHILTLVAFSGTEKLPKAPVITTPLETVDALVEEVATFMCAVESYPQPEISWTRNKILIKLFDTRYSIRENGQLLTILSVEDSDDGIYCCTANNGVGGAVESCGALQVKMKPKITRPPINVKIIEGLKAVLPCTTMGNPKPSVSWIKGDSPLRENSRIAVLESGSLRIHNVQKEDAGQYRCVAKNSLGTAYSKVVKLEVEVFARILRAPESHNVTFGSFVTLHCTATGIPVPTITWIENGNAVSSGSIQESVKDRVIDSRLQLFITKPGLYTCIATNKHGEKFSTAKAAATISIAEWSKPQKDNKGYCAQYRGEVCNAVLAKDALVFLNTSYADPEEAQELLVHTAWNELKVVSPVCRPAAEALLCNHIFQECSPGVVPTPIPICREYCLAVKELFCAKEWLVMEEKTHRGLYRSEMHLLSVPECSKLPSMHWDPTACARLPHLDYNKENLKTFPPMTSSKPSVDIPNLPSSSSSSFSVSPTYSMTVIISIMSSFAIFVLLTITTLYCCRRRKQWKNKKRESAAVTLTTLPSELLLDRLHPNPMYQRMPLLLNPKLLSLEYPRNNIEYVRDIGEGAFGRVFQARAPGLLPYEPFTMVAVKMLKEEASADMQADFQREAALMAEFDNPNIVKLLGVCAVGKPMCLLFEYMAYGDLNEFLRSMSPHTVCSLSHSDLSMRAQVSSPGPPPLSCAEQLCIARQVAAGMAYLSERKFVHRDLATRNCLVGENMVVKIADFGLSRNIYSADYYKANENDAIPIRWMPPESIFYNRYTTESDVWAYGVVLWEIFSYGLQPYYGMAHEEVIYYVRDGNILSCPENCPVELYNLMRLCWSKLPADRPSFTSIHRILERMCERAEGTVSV
# Sequence of Tyrosine-protein kinase Lyn (Homo sapiens) (P07948 2-512 limits assumed): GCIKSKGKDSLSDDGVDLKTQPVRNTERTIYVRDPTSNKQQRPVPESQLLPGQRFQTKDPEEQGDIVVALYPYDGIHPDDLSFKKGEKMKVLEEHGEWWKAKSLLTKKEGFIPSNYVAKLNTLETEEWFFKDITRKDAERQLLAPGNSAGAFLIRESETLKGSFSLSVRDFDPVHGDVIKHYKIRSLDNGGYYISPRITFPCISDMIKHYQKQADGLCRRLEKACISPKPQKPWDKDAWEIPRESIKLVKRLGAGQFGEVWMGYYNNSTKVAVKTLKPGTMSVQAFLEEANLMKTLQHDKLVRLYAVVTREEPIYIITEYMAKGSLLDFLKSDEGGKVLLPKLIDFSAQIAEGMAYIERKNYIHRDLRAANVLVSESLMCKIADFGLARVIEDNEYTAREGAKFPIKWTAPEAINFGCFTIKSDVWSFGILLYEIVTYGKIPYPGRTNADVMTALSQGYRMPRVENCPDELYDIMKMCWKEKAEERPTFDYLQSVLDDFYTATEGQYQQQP
# Sequence of Hepatocyte growth factor receptor (Homo sapiens) (P08581 whole entry): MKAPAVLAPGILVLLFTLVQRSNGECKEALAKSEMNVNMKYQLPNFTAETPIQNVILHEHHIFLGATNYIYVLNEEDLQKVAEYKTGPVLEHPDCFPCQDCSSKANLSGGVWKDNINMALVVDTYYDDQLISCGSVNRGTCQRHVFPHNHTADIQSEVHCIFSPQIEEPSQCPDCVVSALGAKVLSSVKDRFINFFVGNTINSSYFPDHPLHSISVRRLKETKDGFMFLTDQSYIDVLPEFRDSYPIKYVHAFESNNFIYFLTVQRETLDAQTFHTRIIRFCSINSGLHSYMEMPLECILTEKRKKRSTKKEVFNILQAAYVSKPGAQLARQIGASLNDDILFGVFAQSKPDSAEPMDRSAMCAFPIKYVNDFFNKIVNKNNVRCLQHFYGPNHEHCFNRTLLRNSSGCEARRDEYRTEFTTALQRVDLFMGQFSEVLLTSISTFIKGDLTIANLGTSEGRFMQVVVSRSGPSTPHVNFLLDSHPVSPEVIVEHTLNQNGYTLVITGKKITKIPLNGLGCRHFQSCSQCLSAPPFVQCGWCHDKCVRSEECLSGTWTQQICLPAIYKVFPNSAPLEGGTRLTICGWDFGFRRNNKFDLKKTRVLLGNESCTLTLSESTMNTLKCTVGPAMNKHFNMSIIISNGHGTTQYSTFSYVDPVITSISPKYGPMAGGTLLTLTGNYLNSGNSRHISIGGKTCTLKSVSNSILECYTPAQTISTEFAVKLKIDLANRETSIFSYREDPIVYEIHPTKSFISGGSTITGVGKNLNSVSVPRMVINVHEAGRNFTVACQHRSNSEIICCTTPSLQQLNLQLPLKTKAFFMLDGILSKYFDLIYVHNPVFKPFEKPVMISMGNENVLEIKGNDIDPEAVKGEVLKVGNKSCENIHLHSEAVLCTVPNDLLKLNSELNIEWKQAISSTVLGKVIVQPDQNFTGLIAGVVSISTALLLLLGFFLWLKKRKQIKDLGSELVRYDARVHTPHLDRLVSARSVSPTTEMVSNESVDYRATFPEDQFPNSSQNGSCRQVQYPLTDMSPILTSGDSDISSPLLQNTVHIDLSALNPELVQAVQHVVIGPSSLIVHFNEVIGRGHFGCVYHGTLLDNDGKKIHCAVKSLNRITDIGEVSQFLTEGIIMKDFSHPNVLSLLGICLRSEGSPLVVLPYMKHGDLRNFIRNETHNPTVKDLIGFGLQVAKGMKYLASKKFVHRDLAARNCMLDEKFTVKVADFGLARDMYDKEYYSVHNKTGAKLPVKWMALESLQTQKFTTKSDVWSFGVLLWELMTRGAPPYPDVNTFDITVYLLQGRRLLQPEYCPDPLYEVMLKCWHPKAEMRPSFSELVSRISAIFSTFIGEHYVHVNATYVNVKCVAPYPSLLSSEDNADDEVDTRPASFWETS
# Sequence of Mast/stem cell growth factor receptor Kit (Homo sapiens), P10721 [D816V] (P10721 whole entry D816V): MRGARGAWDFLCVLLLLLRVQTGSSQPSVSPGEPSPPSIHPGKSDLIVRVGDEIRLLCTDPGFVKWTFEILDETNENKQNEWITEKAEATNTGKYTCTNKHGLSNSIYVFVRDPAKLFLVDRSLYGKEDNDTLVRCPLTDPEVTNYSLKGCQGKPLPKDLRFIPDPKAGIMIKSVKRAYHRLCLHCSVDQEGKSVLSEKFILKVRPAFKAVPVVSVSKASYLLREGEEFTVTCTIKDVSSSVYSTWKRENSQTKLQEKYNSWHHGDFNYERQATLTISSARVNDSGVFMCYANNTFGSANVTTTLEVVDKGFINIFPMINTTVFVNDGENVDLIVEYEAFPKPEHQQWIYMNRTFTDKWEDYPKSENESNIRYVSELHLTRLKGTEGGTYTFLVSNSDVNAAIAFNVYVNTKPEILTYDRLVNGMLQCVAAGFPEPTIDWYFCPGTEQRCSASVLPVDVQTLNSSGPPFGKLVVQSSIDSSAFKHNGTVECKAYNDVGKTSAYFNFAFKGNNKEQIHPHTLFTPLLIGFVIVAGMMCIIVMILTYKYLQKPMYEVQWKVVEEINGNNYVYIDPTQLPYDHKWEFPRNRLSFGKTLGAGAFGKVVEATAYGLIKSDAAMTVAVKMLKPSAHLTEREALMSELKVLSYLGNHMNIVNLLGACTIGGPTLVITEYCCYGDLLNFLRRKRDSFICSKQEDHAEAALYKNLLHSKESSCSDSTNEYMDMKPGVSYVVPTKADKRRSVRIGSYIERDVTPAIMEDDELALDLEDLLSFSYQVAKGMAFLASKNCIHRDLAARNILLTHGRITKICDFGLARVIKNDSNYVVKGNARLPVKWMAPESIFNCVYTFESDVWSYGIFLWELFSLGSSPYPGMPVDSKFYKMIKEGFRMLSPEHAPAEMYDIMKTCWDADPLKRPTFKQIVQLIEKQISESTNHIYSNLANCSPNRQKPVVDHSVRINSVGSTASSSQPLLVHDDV
# Sequence of Mast/stem cell growth factor receptor Kit (Homo sapiens), P10721 [V560G] (P10721 whole entry V560G): as the sequence (P10721 whole entry D816V) above, with V560G, V816D counted along it
# Sequence of Leukocyte tyrosine kinase receptor (Homo sapiens) (P29376 whole entry): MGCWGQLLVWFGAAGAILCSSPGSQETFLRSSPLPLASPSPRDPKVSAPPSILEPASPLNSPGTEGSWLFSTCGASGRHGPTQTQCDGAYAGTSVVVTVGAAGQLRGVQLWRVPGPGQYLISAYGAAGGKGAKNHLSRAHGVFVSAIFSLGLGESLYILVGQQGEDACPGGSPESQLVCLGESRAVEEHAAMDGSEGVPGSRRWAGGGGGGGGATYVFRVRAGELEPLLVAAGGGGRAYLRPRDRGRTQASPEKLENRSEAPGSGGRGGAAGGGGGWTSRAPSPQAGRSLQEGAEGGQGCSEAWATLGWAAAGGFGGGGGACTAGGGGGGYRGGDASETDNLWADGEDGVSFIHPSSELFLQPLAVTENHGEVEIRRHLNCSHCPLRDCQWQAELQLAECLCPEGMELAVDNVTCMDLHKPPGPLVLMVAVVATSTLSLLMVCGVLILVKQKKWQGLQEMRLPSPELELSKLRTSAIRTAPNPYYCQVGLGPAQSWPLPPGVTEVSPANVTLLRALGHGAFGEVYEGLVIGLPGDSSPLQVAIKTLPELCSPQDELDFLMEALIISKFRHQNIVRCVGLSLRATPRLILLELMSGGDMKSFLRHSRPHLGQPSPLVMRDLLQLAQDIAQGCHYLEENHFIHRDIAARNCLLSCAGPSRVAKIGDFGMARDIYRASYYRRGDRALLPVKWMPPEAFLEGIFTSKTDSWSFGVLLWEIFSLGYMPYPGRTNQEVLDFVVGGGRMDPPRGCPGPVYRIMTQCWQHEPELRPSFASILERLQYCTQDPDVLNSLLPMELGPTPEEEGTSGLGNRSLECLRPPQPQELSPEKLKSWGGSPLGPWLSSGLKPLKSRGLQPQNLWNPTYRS
# Sequence of Mast/stem cell growth factor receptor Kit (Homo sapiens), P10721 [T670I] (P10721 whole entry T670I): as the sequence (P10721 whole entry D816V) above, with T670I, V816D counted along it
# Sequence of Tyrosine-protein kinase Lck (Homo sapiens) (P06239 2-509 limits assumed): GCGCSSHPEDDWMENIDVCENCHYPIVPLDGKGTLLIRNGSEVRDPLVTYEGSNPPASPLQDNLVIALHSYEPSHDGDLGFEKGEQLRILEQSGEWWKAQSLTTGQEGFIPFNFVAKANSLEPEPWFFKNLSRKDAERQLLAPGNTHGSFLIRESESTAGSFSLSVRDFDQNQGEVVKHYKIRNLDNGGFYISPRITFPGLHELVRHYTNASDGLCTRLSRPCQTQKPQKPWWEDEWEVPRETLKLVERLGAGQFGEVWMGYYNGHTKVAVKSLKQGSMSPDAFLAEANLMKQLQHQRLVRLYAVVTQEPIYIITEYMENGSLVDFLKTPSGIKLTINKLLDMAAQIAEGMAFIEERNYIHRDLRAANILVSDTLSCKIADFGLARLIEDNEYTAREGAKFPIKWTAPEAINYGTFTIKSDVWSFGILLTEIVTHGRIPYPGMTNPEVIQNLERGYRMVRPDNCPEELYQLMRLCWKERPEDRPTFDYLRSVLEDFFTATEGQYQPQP
# Sequence of Mast/stem cell growth factor receptor Kit (Homo sapiens) (P10721 whole entry): as the sequence (P10721 whole entry D816V) above, with V816D counted along it
SMILES,inhibition [1],inhibition [2],inhibition [3],inhibition [4],inhibition [5],inhibition [6],inhibition [7],inhibition [8],inhibition [9],inhibition [10],inhibition [11],inhibition [12],inhibition [13],inhibition [14],inhibition [15],inhibition [16],inhibition [17],inhibition [18],inhibition [19],inhibition [20]
CNC(=O)c1sc(-n2cnc3cc(OC)c(OC)cc32)cc1OCc1ccccc1C(F)(F)F,6.11%,2.29%,6.55%,1.67%,1.95%,-0.58%,0.44%,3.6%,11.9%,2.32%,3.95%,3.05%,8.91%,4.12%,7.2%,0.56%,2.64%,1.53%,3.89%,2.71%
CS(=O)(=O)CCNCc1ccc(-c2ccc3ncnc(Nc4ccc(OCc5ccccc5)cc4)c3c2)o1,8.96%,2.54%,2.47%,3.32%,4.61%,4.25%,1.48%,4.19%,22%,4.28%,4.57%,4.79%,9.83%,4.55%,8.36%,7.16%,43.7%,-0.6%,4.43%,2.69%
N#Cc1ccc2c(-c3ccnc(NC4CC4)n3)c(-c3ccc(F)cc3)nn2c1,20.2%,-1.04%,2.35%,1.28%,0.73%,0.24%,1.17%,1.08%,0.11%,1.05%,-0.2%,-0.29%,1.87%,-0.74%,1.81%,0.43%,2.56%,3.34%,3.65%,0.58%
CC(C)c1ccc(-c2cc(-c3c[nH]nc3-c3ccccn3)ccn2)cc1,2.85%,0.06%,3.83%,1.04%,1.23%,-0.59%,3.5%,1.31%,-0.13%,1.24%,2.43%,1.49%,1.48%,0.81%,1.31%,-0.12%,3.22%,-1.81%,3.3%,5.54%
COc1cccc(Nc2nccc(-c3cnn4ncccc34)n2)c1,99.3%,-1.05%,4.28%,60.9%,95.3%,40.2%,78.3%,3.11%,11.2%,4.15%,18.2%,5.3%,16.9%,3.27%,11.3%,1.29%,12.1%,3.9%,12.1%,2.83%
CNC(=O)c1cncc(/C=C/c2ccccc2C)c1,14.5%,1.55%,3.24%,3.26%,4.48%,3.49%,5.75%,1.99%,7.19%,2.41%,2.98%,7.42%,18.9%,3.73%,14.9%,-0.15%,1.66%,9.7%,5.5%,3.91%
O=C1Nc2ccccc2/C1=C1\CCc2cc(O)ccc21,93.7%,4.08%,1.34%,39.3%,88.1%,6.44%,41.6%,3.68%,8.53%,7.84%,36.7%,6.08%,12%,2.38%,9.08%,2.69%,8.7%,6.45%,10.1%,5.49%
CS(=O)(=O)Nc1ccc(-c2ccc3c(NC(=O)C4CC4)n[nH]c3c2)cc1,6.32%,2.91%,2.86%,1.55%,1.56%,0.02%,0.94%,2.88%,8.63%,4.21%,3.75%,3.8%,4.62%,2.46%,3.58%,0.84%,3.15%,6.7%,-3.22%,3.2%
Cc1ccc(-c2cc3c(NC(=O)C4CC4)ncnc3o2)cc1,32.2%,4.08%,5.68%,4.38%,8.01%,-2.51%,0.4%,2.92%,11.2%,4.28%,3.83%,5.46%,6.63%,2.61%,5.69%,2.35%,6.56%,4.71%,4.06%,2.65%
COc1cc(Nc2ncc(-c3ccccc3)o2)cc(OC)c1,97.2%,3.13%,2.77%,21.6%,81.7%,33.6%,83.5%,2.6%,14.5%,4.67%,5.66%,8.05%,27.4%,5.81%,22.1%,3.6%,4.87%,3.69%,5.98%,2.95%
FC(F)(F)CNc1nccc(-c2cnn3ncccc23)n1,3.6%,0.88%,2.79%,0.67%,0.91%,-2.94%,0.4%,1.7%,3.74%,2.72%,0.86%,3.13%,3.07%,2.86%,1.59%,2.37%,-0.52%,0.67%,9.54%,2.13%
CCS(=O)(=O)c1ccc(OC)c(Nc2ncc(-c3cccc(C(C)=O)c3)o2)c1,71.4%,5.74%,12.1%,-0.79%,10.7%,3.47%,13%,2.7%,25.4%,2.87%,3.34%,11.3%,45.5%,7.74%,40.8%,1.15%,2.12%,1.95%,7.9%,2.82%
O=C(Nc1n[nH]c2nnc(-c3cccnc3)cc12)C1CC1,2.59%,-1.93%,1.15%,-0.12%,0.35%,2.26%,1.71%,1.03%,3.69%,1.26%,0.15%,0.94%,1.49%,1.05%,1.61%,1.05%,1.8%,3.88%,0.68%,-0.19%
